The supplement of paper PMC8975748
Counter-ions that a name gives are not always drawn. ± gives the standard deviation of the averaged measurements.

Experiments:
[1] = system: Saccharomyces cerevisiae BY4741 SeMeCo community; test: mean cell size (pixel area) (pixels); higher = larger cells; settings: 10 µM; 24 h; SM minimal medium
How it was run: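 A fluorescent Saccharomyces cerevisiae BY4741 community carrying four plasmids was used, with each plasmid complementing one auxotrophy and bearing a fluorescent marker. An overnight preculture at OD600 = 1.0 was diluted to OD600 = 0.3, and 70 µl went into 384-well plates acoustically predosed with drug (final 10 µM) in SM medium for 24 h. After paraformaldehyde fixation, cells were imaged by automated confocal microscopy and analysed in Harmony, giving the mean cell pixel area per well. Each value is the average of 3 replicates. Same SeMeCo high-content imaging drug screen: Selleck FDA-approved drugs at 10 µM, 24 h in SM medium, 384-well plates, 3 replicates.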

[2] = system: Saccharomyces cerevisiae BY4741 SeMeCo community; test: z-score of prototroph abundance vs DMSO median; higher = larger share of this subpopulation than in DMSO controls; settings: 10 µM; 24 h; SM minimal medium; subpopulation (auxotrophy): Prototroph
How it was run: (§1)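 A Saccharomyces cerevisiae BY4741 community carried four plasmids, each restoring one auxotrophy and encoding a distinct fluorescent protein. It was pre-grown overnight to OD600 1.0, diluted to 0.3, and 70 µl was added to 384-well plates acoustically predosed with library drugs (10 µM final), then grown 24 h in minimal SM medium. Cells were paraformaldehyde-fixed and imaged by automated confocal microscopy, with single-auxotroph fluorescent strains setting thresholds and autofluorescence correction. Each subpopulation's abundance was scored as a z-score against the vehicle-well median.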

[3] = system: Saccharomyces cerevisiae BY4741 SeMeCo community; test: z-score of subpopulation abundance vs DMSO median, subpopulation auxotrophic for M; higher = larger share of this subpopulation than in DMSO controls; settings: 10 µM; 24 h; SM minimal medium; subpopulation (auxotrophy): M
How it was run: as §1

[4] = system: Saccharomyces cerevisiae BY4741 SeMeCo community; test: z-score of subpopulation abundance vs DMSO median, subpopulation auxotrophic for L; higher = larger share of this subpopulation than in DMSO controls; settings: 10 µM; 24 h; SM minimal medium; subpopulation (auxotrophy): L
How it was run: as §1

[5] = system: Saccharomyces cerevisiae BY4741 SeMeCo community; test: z-score of subpopulation abundance vs DMSO median, subpopulation auxotrophic for H; higher = larger share of this subpopulation than in DMSO controls; settings: 10 µM; 24 h; SM minimal medium; subpopulation (auxotrophy): H
How it was run: as §1

[6] = system: Saccharomyces cerevisiae BY4741 SeMeCo community; test: z-score of subpopulation abundance vs DMSO median, subpopulation auxotrophic for LM; higher = larger share of this subpopulation than in DMSO controls; settings: 10 µM; 24 h; SM minimal medium; subpopulation (auxotrophy): LM
How it was run: as §1

[7] = system: Saccharomyces cerevisiae BY4741 SeMeCo community; test: z-score of subpopulation abundance vs DMSO median, subpopulation auxotrophic for HM; higher = larger share of this subpopulation than in DMSO controls; settings: 10 µM; 24 h; SM minimal medium; subpopulation (auxotrophy): HM
How it was run: as §1

[8] = system: Saccharomyces cerevisiae BY4741 SeMeCo community; test: z-score of subpopulation abundance vs DMSO median, subpopulation auxotrophic for HU; higher = larger share of this subpopulation than in DMSO controls; settings: 10 µM; 24 h; SM minimal medium; subpopulation (auxotrophy): HU
How it was run: as §1

[9] = system: Saccharomyces cerevisiae BY4741 SeMeCo community; test: z-score of subpopulation abundance vs DMSO median, subpopulation auxotrophic for UM; higher = larger share of this subpopulation than in DMSO controls; settings: 10 µM; 24 h; SM minimal medium; subpopulation (auxotrophy): UM
How it was run: as §1

[10] = system: Saccharomyces cerevisiae BY4741 SeMeCo community; test: z-score of subpopulation abundance vs DMSO median, subpopulation auxotrophic for HL; higher = larger share of this subpopulation than in DMSO controls; settings: 10 µM; 24 h; SM minimal medium; subpopulation (auxotrophy): HL
How it was run: as §1

[11] = system: Saccharomyces cerevisiae BY4741 SeMeCo community; test: z-score of subpopulation abundance vs DMSO median, subpopulation auxotrophic for HLU; higher = larger share of this subpopulation than in DMSO controls; settings: 10 µM; 24 h; SM minimal medium; subpopulation (auxotrophy): HLU
How it was run: as §1

[12] = system: Saccharomyces cerevisiae BY4741 SeMeCo community; test: z-score of subpopulation abundance vs DMSO median, subpopulation auxotrophic for HLM; higher = larger share of this subpopulation than in DMSO controls; settings: 10 µM; 24 h; SM minimal medium; subpopulation (auxotrophy): HLM
How it was run: as §1

[13] = system: Saccharomyces cerevisiae BY4741 SeMeCo community; test: z-score of subpopulation abundance vs DMSO median, subpopulation auxotrophic for HUM; higher = larger share of this subpopulation than in DMSO controls; settings: 10 µM; 24 h; SM minimal medium; subpopulation (auxotrophy): HUM
How it was run: as §1

[14] = system: Saccharomyces cerevisiae BY4741 SeMeCo community; test: z-score of subpopulation abundance vs DMSO median, subpopulation auxotrophic for LUM; higher = larger share of this subpopulation than in DMSO controls; settings: 10 µM; 24 h; SM minimal medium; subpopulation (auxotrophy): LUM
How it was run: as §1

[15] = system: Saccharomyces cerevisiae BY4741 SeMeCo community; test: z-score of subpopulation abundance vs DMSO median, subpopulation auxotrophic for HLUM; higher = larger share of this subpopulation than in DMSO controls; settings: 10 µM; 24 h; SM minimal medium; subpopulation (auxotrophy): HLUM
How it was run: as §1

[16] = system: Saccharomyces cerevisiae BY4741 SeMeCo community; test: z-score of subpopulation abundance vs DMSO median, subpopulation auxotrophic for U; higher = larger share of this subpopulation than in DMSO controls; settings: 10 µM; 24 h; SM minimal medium; subpopulation (auxotrophy): U
How it was run: as §1

[17] = system: Saccharomyces cerevisiae BY4741 SeMeCo community; test: z-score of subpopulation abundance vs DMSO median, subpopulation auxotrophic for LU; higher = larger share of this subpopulation than in DMSO controls; settings: 10 µM; 24 h; SM minimal medium; subpopulation (auxotrophy): LU
How it was run: as §1

SMILES | mean cell size [1] | z-score of prototroph abundance [2] | z-score of subpopulation abundance [3] | z-score of subpopulation abundance [4] | z-score of subpopulation abundance [5] | z-score of subpopulation abundance [6] | z-score of subpopulation abundance [7] | z-score of subpopulation abundance [8] | z-score of subpopulation abundance [9] | z-score of subpopulation abundance [10] | z-score of subpopulation abundance [11] | z-score of subpopulation abundance [12] | z-score of subpopulation abundance [13] | z-score of subpopulation abundance [14] | z-score of subpopulation abundance [15] | z-score of subpopulation abundance [16] | z-score of subpopulation abundance [17]
COc1c(N2C[C@@H]3CCCN[C@@H]3C2)c(F)cc2c(=O)c(C(=O)O)cn(C3CC3)c12 [Moxifloxacin HCl] | 12.3 ± 0.15 | -0.74 | 0.89 | 2.07 | 0.53 | 2.74 | 0.67 | -0.55 | -0.68 | 1.26 | -0.07 | 0.72 | 0.22 | 0.77 | 1.08 | – | –
CCC(=O)NS(=O)(=O)c1ccc(-c2c(-c3ccccc3)noc2C)cc1 [Parecoxib] | 12.6 ± 0.088 | -0.12 | 0.6 | – | 0.1 | 0.77 | – | – | 0.49 | – | 0.16 | 0.22 | – | 0.13 | – | -0.29 | -0.15
Nc1c(Br)cc(Br)cc1CN[C@H]1CC[C@H](O)CC1 [Ambroxol HCl] | 12.1 ± 0.17 | – | -0.93 | -1.26 | -0.09 | -0.43 | -1.17 | -1.1 | -0.8 | -0.86 | -0.39 | -0.5 | -0.94 | -1.08 | -0.43 | -0.79 | –
C[C@H]1O[C@@H](O[C@H]2[C@@H](O)C[C@H](O[C@H]3[C@@H](O)C[C@H](O[C@H]4CC[C@@]5(C)[C@H](CC[C@@H]6[C@@H]5C[C@@H](O)[C@]5(C)[C@@H](C7=CC(=O)OC7)CC[C@]65O)C4)O[C@@H]3C)O[C@@H]2C)C[C@H](O)[C@@H]1O [Digoxin] | – | 0.39 | -1.12 | – | 0.21 | -0.41 | – | 0.8 | -0.69 | -0.11 | -0.03 | -0.7 | – | – | -0.34 | 0.17 | -0.6
CC/C(=C(\c1ccccc1)c1ccc(OCCN(C)C)cc1)c1ccccc1 [Tamoxifen Citrate] | 11.7 ± 0.14 | -0.56 | -1.11 | -0.42 | 1.16 | -0.23 | 0.16 | 0.74 | 1.43 | – | 0.36 | -0.48 | 1.07 | 0.58 | -0.65 | 0.72 | –
CO[C@H]1O[C@@H]2O[C@@]3(C)CC[C@H]4[C@H](C)CC[C@@H]([C@H]1C)[C@@]24OO3 [Artemether] | – | 1.17 | -4.52 | – | 2.67 | -1.32 | – | 0.26 | -0.57 | -0.28 | -0.85 | – | -0.53 | -0.58 | 0.11 | 0.63 | -0.14
NC(=O)N/N=C/c1ccc([N+](=O)[O-])o1 [Nitrofural] | 12.84 ± 0.1 | – | 1.2 | -0.82 | -0.29 | -1.3 | 0.63 | -0.42 | 0.54 | 0 | -1.14 | 3.28 | -0.73 | -0.73 | 0.17 | -0.14 | –
C[C@@H](O)[C@H]1C(=O)N2C(C(=O)O)=C(S[C@@H]3CN[C@H](CNS(N)(=O)=O)C3)[C@H](C)[C@H]12 [Doripenem Hydrate] | 12.38 ± 0.092 | 0.39 | -0.6 | – | -0.3 | -0.44 | -0.76 | – | -0.42 | -0.25 | -0.09 | – | – | – | -1.04 | 0.2 | 0.22
Oc1c(Br)cc(Br)c2cccnc12 [Broxyquinoline] | 14.7 ± 0.16 | -16.8 | 3.22 | – | 11.6 | 5.88 | 27.7 | 16.9 | 6.77 | 10.5 | 27.1 | 49.4 | – | 12.8 | – | -3.11 | 6.62
CC1(C)CC[C@]2(C(=O)O)CC[C@]3(C)C(=CC[C@@H]4[C@@]5(C)CC[C@H](O)C(C)(C)[C@@H]5CC[C@]43C)[C@@H]2C1 [Oleanolic Acid] | 12.4 ± 0.22 | – | 0.25 | -0.03 | -0.07 | 0.88 | 1.05 | 0.23 | 0.1 | 0.59 | 0.15 | 0.33 | 0.93 | 0.78 | 0.12 | -0.6 | –
CN[C@H]1C(=O)N[C@@H]2Cc3ccc(cc3)Oc3cc4cc(c3O[C@@H]3O[C@H](C(=O)O)[C@@H](O)[C@H](O)[C@H]3NC(=O)CCCCCCCCC(C)C)Oc3ccc(cc3Cl)[C@@H](O)[C@@H]3NC(=O)[C@H](NC(=O)[C@@H]4NC(=O)[C@@H](NC2=O)c2cc(cc(O)c2Cl)Oc2cc1ccc2O)c1ccc(O)c(c1)-c1c(O[C@H]2O[C@H](CO)[C@@H](O)[C@H](O)[C@@H]2O)cc(O)cc1[C@@H](C(=O)NCCCN(C)C)NC3=O [Dalbavancin] | 12.8 ± 0.072 | -0.15 | -4.48 | -0.21 | 4.04 | -1.16 | -1.02 | 3.63 | -0.56 | 1.2 | 2.43 | 1.32 | 1.97 | 0.72 | 0.69 | 1.53 | –
Cc1cc(NS(=O)(=O)c2ccc(N)cc2)no1 [Sulfamethoxazole sodium] | 12.3 ± 0.35 | -0.28 | 0.79 | – | – | -1.48 | -0.51 | 0.96 | 1.33 | -1.13 | -1.18 | – | 1.03 | -0.34 | -0.74 | 0.7 | 0.09
CCC[C@@H]1C[C@@H](C(=O)N[C@@H]([C@H]2O[C@H](SC)[C@H](O)[C@@H](O)[C@H]2O)[C@@H](C)O)N(C)C1 [Lincomycin Hydrochloride Monohydrate] | 12.3 ± 0.19 | – | 0.19 | -0.22 | -0.54 | -0.56 | -0.07 | 0.41 | 0.42 | -0.46 | 0.91 | -0.3 | -0.11 | 0.4 | 0.63 | – | –
CN(C)CCCN1c2ccccc2Sc2ccccc21 [Promazine hydrochloride] | – | 0.19 | 0.15 | – | -0.82 | -0.08 | – | -0.69 | -0.02 | -0.82 | 0.06 | 0.41 | – | 0.25 | 0.6 | 0.34 | 0.52
C[C@H](NCc1ccc(OCc2cccc(F)c2)cc1)C(N)=O [Safinamide Mesylate] | 12.4 ± 0.16 | – | 0.58 | – | 0.45 | 0.94 | 1.04 | 0.27 | 0.17 | 0.64 | 0.4 | 0.54 | – | – | 0.33 | – | 0.54
CCN(CC)CCOc1ccc(C(=C(Cl)c2ccccc2)c2ccccc2)cc1 [Clomifene citrate] | 12.1 ± 0.14 | -1.75 | 0.99 | 0.3 | 0.53 | 1.33 | 1.75 | 1.86 | 0.9 | 1.64 | 2.19 | 1.37 | 1.42 | 1.75 | 0.41 | 0.29 | –
CCS(=O)(=O)CCn1c([N+](=O)[O-])cnc1C [Tinidazole] | 12.26 ± 0.046 | 0.58 | -0.75 | – | -1.03 | 0.29 | -1.1 | -0.4 | -0.43 | -0.55 | 0.09 | -1.15 | – | -0.2 | – | 0.56 | 0.29
